Test results taken from PubChem BioAssay (NCATS).
Records with an inconclusive call do not appear. Where a call stands in place of a potency, no number is given. Values without a mark were called inactive. Active and inactive are the calls of the source. Unless noted, calls follow the shape of the dose curve; as a rule, active = well fitted curve in the direction sought with a large enough effect; inconclusive = small, poorly fitted or top-dose-only effect, or another doubt; inactive = no such curve, though single readings can be large; an effect the other way counts as inactive or inconclusive.

What was measured:
[1] = Primary qHTS for inhibitors of La Crosse Virus (LACV) - induced cell death in SH-SY5Y cells (AID 1508616);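 also: top concentration of the series differs between compounds; higher means more rescue of cells from virus-induced death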
How it was run: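 Luminescent ATP readout (ATPLite 1step, 5 min room temperature) measured rescue from LACV-induced death after 6 days of infection at 0.01 MOI; normalized to infected DMSO wells and uninfected DMSO wells.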

[2] = Counterscreen qHTS for small molecule stabilizers of the endoplasmic reticulum resident proteome: GLuc-NoTag assay (AID 1508627);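 also: SH-SY5Y cells given compound then 100 nM thapsigargin to empty ER calcium; series mostly up to about 76 µM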
How it was run: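 Luminescence of Gaussia luciferase secreted into the medium (coelenterazine, 0.07x final, unlysed cells) was the read-out. Human SH-SY5Y neuroblastoma cells constitutively secreting untagged GLuc received compound for 19 h, then 100 nM thapsigargin for 4 h.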

[3] = Confirmatory qHTS for small molecule stabilizers of the endoplasmic reticulum resident proteome: Secreted ER Calcium Modulated Protein (SERCaMP) assay (AID 1508628);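 also: SH-SY5Y cells given compound 16 h then thapsigargin 100 nM for 4 h; series mostly up to about 76 µM; nearly all actives have a fitted effect of over 40% in size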
How it was run: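 We seeded SH-SY5Y-GLuc-SERCaMP cells, added compounds (three concentrations in the primary run, eleven up to 76.6 uM in confirmation), incubated 16 h, depleted ER calcium with thapsigargin, and read luciferase 4 h later.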

[4] = Primary qHTS for small molecule stabilizers of the endoplasmic reticulum resident proteome: Secreted ER Calcium Modulated Protein (SERCaMP) assay (AID 1508630)
How it was run: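 GLuc-SERCaMP-expressing SH-SY5Y cells, pretreated 16 h with compound, are challenged with thapsigargin to empty ER calcium stores; after 4 h, coelenterazine is added directly to the medium and luminescence is imaged.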

[5] = molecular target: Calcium and integrin-binding protein 1 (Homo sapiens) (UniProt Q99828); assay: Primary qHTS for Identification of Calcium Integrin Binding Protein 1 (CIB1) Competitor (AID 1508620);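 also: GST tagged CIB1 binding a fluorescein labelled alphaIIb integrin peptide tracer; top concentration of the series differs between compounds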
Chain of Calcium and integrin-binding protein 1 (Homo sapiens) (Q99828 whole entry, looked up): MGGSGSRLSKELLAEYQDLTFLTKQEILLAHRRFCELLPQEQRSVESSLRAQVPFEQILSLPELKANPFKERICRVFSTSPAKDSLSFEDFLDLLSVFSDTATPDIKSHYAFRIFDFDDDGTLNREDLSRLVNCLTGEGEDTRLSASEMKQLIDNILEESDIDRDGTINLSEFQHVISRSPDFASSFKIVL
How it was run: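 CIB1-GST (1 uM final) and compound incubated 15 min at room temperature before adding FITC-alphaIIb peptide tracer (100 nM final). Competition for binding read by fluorescence polarization (ex 480, em 540) after another 15 min at room temperature.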

[6] = molecular target: Cytochrome P450 2D6 (Homo sapiens) (UniProt P10635); assay: Cytochrome P450 family 2 subfamily D member 6 (CYP2D6) small molecule antagonists: luciferase biochemical (cell-free) qHTS assay (AID 1645840; active = well fitted curve in the direction sought with a large enough effect in the repeat runs; an effect the other way counts as inactive or inconclusive; also: nearly all actives have a fitted effect of over 55% in size; also: potency is read from the fitted curve at half-maximal effect)
Chain of Cytochrome P450 2D6 (Homo sapiens) (P10635 whole entry, looked up): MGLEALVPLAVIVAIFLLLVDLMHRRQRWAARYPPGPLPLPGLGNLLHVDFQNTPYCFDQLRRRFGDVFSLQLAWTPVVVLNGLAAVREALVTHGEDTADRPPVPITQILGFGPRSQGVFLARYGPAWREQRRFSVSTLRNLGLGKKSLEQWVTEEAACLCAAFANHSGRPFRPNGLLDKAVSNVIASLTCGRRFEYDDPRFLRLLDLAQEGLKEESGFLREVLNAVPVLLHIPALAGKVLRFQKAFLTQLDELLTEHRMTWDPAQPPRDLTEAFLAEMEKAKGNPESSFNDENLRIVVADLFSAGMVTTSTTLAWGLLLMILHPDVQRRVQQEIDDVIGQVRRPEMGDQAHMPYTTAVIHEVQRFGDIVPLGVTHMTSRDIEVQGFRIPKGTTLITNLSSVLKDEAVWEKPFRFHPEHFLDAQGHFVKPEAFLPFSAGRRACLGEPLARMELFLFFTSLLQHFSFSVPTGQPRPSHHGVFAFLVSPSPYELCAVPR
How it was run: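 P450-Glo luminescent screen: recombinant CYP2D6 enzyme–proluciferin substrate mix preincubated with compound 10 min at room temperature, then NADPH regeneration added for 1 h at room temperature. Detection reagent added for 20 min; luciferin light read as relative luminescence units.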

[7] = Cell Viability qHTS for small molecule stabilizers of the endoplasmic reticulum resident proteome (AID 1508629); conditions: cell viability counter-screen, 100 nM thapsigargin for final 4 h;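 also: human SH-SY5Y neuroblastoma cells carrying the GLuc-SERCaMP reporter; compound exposure about 46 h in total before the viability read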
[8] = A High-Content qHTS Against Drug Library for the Identification of Small Molecules that Inhibit DYT1 Early Onset Primary Dystonia-Associated Cell Pathology (AID 1645839; calls by dose curve; also: series mostly up to about 46 µM)
How it was run: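 In this high-content image screen, delE TorsinA mislocalization in inducible Flp-In 293 cells is scored as %pathology, with cell count serving as the counterscreen. Compound exposure lasts 48 h under tetracycline induction in reduced-serum medium.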

In the case of NCc1cc(=O)[nH]o1, the outcome [1] is reported as “inactive”, the Potency [2] is reported as “inactive” and the Potency [3] is reported as “inactive”. For the same compound, the Potency [4] was “inactive”.

For CCCCCCCCCC(CC)c1ccc(S(=O)(=O)O)cc1 (configuration not stated), the outcome [1] was “inactive”, the outcome [5] was “inactive” and the Potency [4] was “inactive”. For the same compound, the Potency [6] was 26.7 µM (active).

In the case of Nc1ccc(Cl)cc1N, the outcome [1] is reported as “inactive”, the Potency [2] is reported as “inactive” and the max response [7] is reported as 1.89%. For the same compound, the Potency [6] was 25.9 µM (active).

With O=[N+]([O-])c1ccc([As](=O)(O)O)cc1 the outcome [1] was “inactive”, the outcome [5] was “inactive” and the Potency [4] was “inactive”. The Potency [6] was “inactive”.

In the case of Nc1ccc([N+](=O)[O-])cc1, the outcome [1] is reported as “inactive”, the outcome [5] is reported as “inactive” and the Potency [6] is reported as “inactive”.

In the case of CC1=C(C(=O)O)N2C(=O)[C@@H](N)[C@H]2SC1, the activity change [1] is reported as -1.92% [at 1.78 µM], the outcome [5] is reported as “inactive” and the Potency [4] is reported as “inactive”. For the same compound, the % pathology change, negative = correction [8] was 1.33% [at 19.1 µM] and the Potency [6] was “inactive”.

With CCCCC(CC)COC(=O)c1ccccc1C(=O)OCC(CC)CCCC (configuration not stated) the outcome [1] was “inactive”, the outcome [5] was “inactive” and the Potency [8] was “inactive”. The Potency [6] was “inactive”.

In the case of Oc1ccc2c3c1O[C@H]1[C@@H](O)C=C[C@H]4[C@@H](C2)NCC[C@@]341, the outcome [1] is reported as “inactive”, the Potency [2] is reported as “inactive” and the Potency [8] is reported as “inactive”.

With O=S(=O)(O)C(F)(F)C(F)(F)C(F)(F)C(F)(F)C(F)(F)C(F)(F)C(F)(F)C(F)(F)F the outcome [1] was “inactive”, the outcome [5] was “inactive” and the Potency [4] was “inactive”. For the same compound, the Potency [6] was “inactive”.

For CCCN1CCO[C@@H]2c3cc(O)ccc3OC[C@H]21, the outcome [1] was “inactive” and the Potency [4] was “inactive”.

With NC(N)=NOCCC(N)C(=O)O (configuration not stated) the outcome [1] was “inactive” and the Potency [4] was “inactive”.

With C=CC(=O)NCNC(=O)C=C the outcome [1] was “inactive”, the outcome [5] was “inactive” and the Potency [4] was “inactive”. The Potency [6] was “inactive”.

With O=C(O)Cc1cnc[nH]1 the outcome [1] was “inactive” and the Potency [4] was “inactive”.

With OCCCBr the outcome [1] was “inactive”, the outcome [5] was “inactive” and the Potency [8] was “inactive”. The Potency [6] was “inactive”.

For CO/C=C(/C(=O)OC)c1ccccc1Oc1cc(Oc2ccccc2C#N)ncn1, the outcome [1] was “inactive”, the outcome [5] was “inactive” and the Potency [4] was “inactive”. For the same compound, the Potency [8] was “inactive” and the Potency [6] was 39.9 µM (active).

With O=C(O)CCCOc1ccc(Cl)cc1Cl the outcome [1] was “inactive”, the outcome [5] was “inactive” and the Potency [8] was “inactive”. For the same compound, the Potency [6] was “inactive”.

In the case of O=C(O)COc1ccccc1, the outcome [1] is reported as “inactive”, the outcome [5] is reported as “inactive” and the Potency [4] is reported as “inactive”. The Potency [8] was “inactive” and the Potency [6] was “inactive”.

With O=C(O)COc1nc(Cl)c(Cl)cc1Cl the outcome [1] was “inactive”, the outcome [5] was “inactive” and the Potency [4] was “inactive”. The Potency [8] was “inactive” and the Potency [6] was “inactive”.

For Cc1ccc(Cl)c(O)c1, the outcome [1] was “inactive”, the outcome [5] was “inactive” and the Potency [8] was “inactive”. The Potency [6] was “inactive”.

For COC(=O)c1cncn1C(C)c1ccccc1 (configuration not stated), the outcome [1] was “inactive”, the outcome [5] was “inactive” and the Potency [4] was “inactive”. The Potency [8] was “inactive” and the Potency [6] was 7.76 µM (active).

In the case of Cc1nccc2c1[nH]c1ccccc12, the outcome [1] is reported as “inactive” and the Potency [4] is reported as “inactive”.

For C[C@@H](N)Cc1cnc[nH]1, the outcome [1] was “inactive” and the Potency [4] was “inactive”.

With Fc1cc(Br)ccc1CBr the outcome [1] was “inactive”, the outcome [5] was “inactive” and the Potency [4] was “inactive”. The Potency [8] was “inactive” and the Potency [6] was “inactive”.

For Nc1ccc(Sc2ccc(N)cc2)cc1, the outcome [1] was “inactive”, the outcome [5] was “inactive” and the Potency [4] was “inactive”. For the same compound, the Potency [6] was 24.5 µM (active).

For CC1(C)CC/C(=C/c2ccc(Cl)cc2)C1(O)Cn1cncn1 (configuration not stated), the outcome [1] was “inactive”, the outcome [5] was “inactive” and the Potency [4] was “inactive”. The Potency [8] was “inactive” and the Potency [6] was 9.41 µM (active).

For CCOP(=O)(NC(C)C)Oc1ccc(SC)c(C)c1 (configuration not stated), the outcome [1] was “inactive”, the outcome [5] was “inactive” and the Potency [8] was “inactive”. The Potency [6] was 3.88 µM (active).

In the case of CCC(=O)O[C@@H]1C=C2CCC3C(CCC4(C)C3CC[C@@H]4OC(=O)CC)C2CC1 (some centres not stated), the outcome [1] is reported as “inactive”, the Potency [4] is reported as “inactive” and the Potency [8] is reported as “inactive”.

For O=C(Cc1ccc(Cl)c(Cl)c1)N1CCCCC1CN1CCCC1 (configuration not stated), the outcome [1] was “inactive” and the Potency [4] was “inactive”.

For COC(C)(C)CCCC(C)C/C=C/C(C)=C/C(=O)OC(C)C (configuration not stated), the outcome [1] was “inactive”, the Potency [4] was “inactive” and the Potency [8] was “inactive”. For the same compound, the Potency [6] was “inactive”.

With COc1cc(C(O)CN)ccc1O (configuration not stated) the outcome [1] was “inactive” and the Potency [4] was “inactive”.

For CC(=O)[C@H]1CCC2C3CC[C@H]4C[C@H](O)CC[C@]4(C)C3CC[C@@]21C (some centres not stated), the outcome [1] was “inactive” and the Potency [4] was “inactive”.
